Here are results for 45 compounds from PubChem BioAssay (NCATS).

Assay [1] is described as follows: Inducers of the Endoplasmic Reticulum Stress Response (ERSR) in human glioma: Validation (AID 504836; active means well fitted curve in the direction sought with a large enough effect; further: 0% is about no effect). In short, it runs like this:
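Stably transfected U87-MG human glioma cells carrying a GRP78-based luminescent sensor were seeded at 1000 cells/well, pin-dosed with compounds and incubated 16 h. Luciferase reagent was then added, and end-point luminescence was read after 10 min at room temperature.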

Assay [2] is described as follows: qHTS for Inhibitors of the Functional Ribonucleoprotein Complex (vRNP) of Lassa (LASV) Arenavirus: LASV Primary Screen - GLuc reporter signal (AID 1347082; calls by dose curve; tested in HEK293 reporter line; further: on the % scale 0 is the no-effect control and ±100 the full control effect; nearly all actives have a fitted effect of over 60% in size). (qHTS replaces the single test concentration by a dilution series.)
The nature of assay [3]: Confirmatory qHTS to identify inhibitors of SARS-CoV-2 cell entry (AID 1645844). Further: nearly all actives have a fitted effect of over 45% in size. Further: potency means the concentration at half of the fitted maximal effect. The gist of the method: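 HEK293-ACE2 cells (Expi293F stably expressing human ACE2) were pretreated with compounds for 1 hr at 37C, then infected with MLV-based particles carrying Wuhan-Hu-1 spike (C-terminal 19-aa truncation). Luciferase luminescence read after 48 hr; normalized to spike PP (100%) and bald PP (0%).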

Assay [4] can be described thus: Cytotoxicity counterscreen for inhibitors of SARS-CoV-2 cell entry (AID 1645845). Further: on the % scale 0 is the no-effect control and ±100 the full control effect; nearly all actives have a fitted effect of over 50% in size. The gist of the method: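 Expi293F/hACE2 cells seeded overnight; cpd pin-transferred in DMSO, 1 h preincubation, + media, 48 h 37 C 5% CO2; ATPLite 1step luminescence; normalized to cells and no cells.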
Assay [5] can be described thus: Primary qHTS to identify inhibitors of SARS-CoV-2 cell entry (AID 1645846). Further: nearly all actives have a fitted effect of over 45% in size. The conditions noted are these: activity change, negative = inhibition: at 57.1 µM (top of the series) unless noted. In short, it runs like this:
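Inhibition of spike-mediated entry was scored in human ACE2-transfected Expi293F cells. Particles were MLV-pseudotyped with Wuhan-Hu-1 S carrying a 19-aa C-terminal deletion; signal was luciferase after two days, scaled between spike PP and fusion-protein-free PP.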

Assay [6] is described as follows: qHTS for Inhibitors of the Functional Ribonucleoprotein Complex (vRNP) of Lassa (LASV) Arenavirus: Viability assay - alamar blue signal for LASV Primary Screen (AID 1347083; calls by dose curve; tested in HEK293 reporter line; further: nearly all actives have a fitted effect of over 80% in size; further: potency means the concentration at half of the fitted maximal effect).
A short description of assay [7]: qHTS for Inhibitors of the Functional Ribonucleoprotein Complex (vRNP) of Lymphocytic Choriomeningitis Arenaviruses (LCMV): Viability assay - alamar blue signal for LCMV Primary Screen (AID 1347085; calls by dose curve; tested in HEK293 reporter line; further: nearly all actives have a fitted effect of over 80% in size; further: potency means the concentration at half of the fitted maximal effect).
Assay [8] addresses Nucleoprotein (Lymphocytic choriomeningitis virus (strain Armstrong)) (UniProt P09992). Put plainly: qHTS for Inhibitors of the Functional Ribonucleoprotein Complex (vRNP) of Lymphocytic Choriomeningitis Arenaviruses (LCMV): LCMV Primary Screen - GLuc reporter signal (AID 1347086). Further: potency means the concentration at half of the fitted maximal effect; nearly all actives have a fitted effect of over 70% in size.

Results filed as inconclusive are left out. The source made the active and inactive calls. Unless noted, the call rests on the fitted dose curve.

Nucleoprotein (Lymphocytic choriomeningitis virus (strain Armstrong)), sequence (P09992 whole entry, looked up): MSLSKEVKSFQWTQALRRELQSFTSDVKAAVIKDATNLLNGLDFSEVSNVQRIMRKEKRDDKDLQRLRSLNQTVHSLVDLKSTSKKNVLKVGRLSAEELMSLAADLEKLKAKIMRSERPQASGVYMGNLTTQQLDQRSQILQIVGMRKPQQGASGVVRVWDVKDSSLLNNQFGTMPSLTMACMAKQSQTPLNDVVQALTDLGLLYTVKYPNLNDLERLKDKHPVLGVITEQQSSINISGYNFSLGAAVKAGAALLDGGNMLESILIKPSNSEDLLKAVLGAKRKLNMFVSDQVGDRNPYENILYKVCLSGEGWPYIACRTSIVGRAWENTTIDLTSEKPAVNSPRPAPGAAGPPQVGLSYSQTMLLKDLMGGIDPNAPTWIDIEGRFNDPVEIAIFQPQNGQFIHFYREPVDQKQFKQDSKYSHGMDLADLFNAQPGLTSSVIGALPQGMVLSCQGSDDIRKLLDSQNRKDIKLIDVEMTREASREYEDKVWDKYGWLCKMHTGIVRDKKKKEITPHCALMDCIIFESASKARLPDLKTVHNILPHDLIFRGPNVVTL

With `CC[C@H](C)C(=O)O[C@H]1CCC=C2C=C[C@H](C)[C@H](CC[C@@H]3C[C@@H](O)CC(=O)O3)[C@H]21`, the compound was classed as inactive in assay [1]. Further, the Potency result in assay [2], in assay [3] and in assay [4] was “inactive” each time. In addition, in assay [5], the activity change, negative = inhibition was -51.5%.

In the case of `CNCCc1cnc(CCC(c2ccccc2)c2ccccc2)[nH]1`, the compound was called inactive in assay [1]. Moreover, the Potency entry in assay [2] is “inactive”.

For `CN1c2ccccc2C(=O)N2CCc3c([nH]c4ccccc34)C21` (stereo not drawn), in assay [2], the Potency entry is “inactive”. Also, the Potency in assay [3] was 6810 nM (active).

With `O=c1[nH]c(=O)n([C@H]2C[C@@H](O)[C@@H](CO)O2)cc1F`, the figures for the Potency in assay [6] and in assay [7] were 5440 nM (active) and 7690 nM (active), respectively.

Turning to `CC(=CCOc1ccc2ccc(=O)oc2c1)C1=CC(=O)C(C)(C)O1`, the Potency result in assay [6] and in assay [7] was “inactive” in each case.

In the case of `O=C(O)CO.[NH2-].[NH2-].[Pt+2]`, the Potency result in assay [6] and in assay [7] was “inactive” each time.

As for `CCN(CC)CCNC(=O)COc1ccc(Cl)cc1`, the Potency result in assay [6] and in assay [7] was “inactive” throughout.

As for `C[C@H]1[C@H](O)O[C@@H]2O[C@@]3(C)CC[C@@H]4[C@H](C)CC[C@@H]1[C@@]24OO3`, the Potency is 10000 nM (active) in assay [6] and 15800 nM (active) in assay [7].

On to `CO[C@H]1C[C@@H]2CC[C@@H](C)[C@@](O)(O2)C(=O)C(=O)N2CCCC[C@@H]2C(=O)O[C@H]([C@H](C)C[C@@H]2CC[C@H](OP(C)(C)=O)[C@H](OC)C2)CC(=O)[C@H](C)C=C(C)[C@@H](O)[C@@H](OC)C(=O)[C@H](C)C[C@H](C)C=CC=CC=C1C`, for which the Potency in assay [6] is 10.9 nM (active); in assay [7] it was 15.3 nM (active).

Consider `C[C@@H](Oc1ccc2[nH]nc(C=Cc3cnn(CCO)c3)c2c1)c1c(Cl)cncc1Cl`, for which the results for the Potency in assay [6] and in assay [7] were 24300 nM (active) and 27300 nM (active), respectively.

For `O=C1NC(=O)[C@@H](c2cn3c4c(cccc24)CCC3)[C@H]1c1c[nH]c2ccccc12`, the Potency in assay [6] is 2170 nM (active); in assay [7] it was 4320 nM (active).

Turning to `O=C(c1ccc(F)c(F)c1Nc1ccc(I)cc1F)N1CC(O)([C@H]2CCCCN2)C1`, the Potency in assay [6] is 8630 nM (active); in assay [7], 3060 nM (active).

As for `CC(=O)OCC(=O)[C@@]12N=C(C)O[C@H]1C[C@H]1[C@@H]3CCC4=CC(=O)C=C[C@]4(C)[C@@H]3[C@@H](O)C[C@@]12C`, the Potency entry in assay [6] and in assay [7] was “inactive” each time.

As to `COc1cc2c(cc1O)CCC1C2CC[C@@]2(C)C1CC[C@@H]2O` (stereo partly drawn), the Potency in assay [6] is 5440 nM (active).

Take `COc1cc(C(=S)N2CCOCC2)cc(OC)c1OC`: the Potency result in assay [6] and in assay [7] was “inactive” each time.

On to `CCCCC1CCC(=O)O1` (stereo not drawn), for which the Potency entry in assay [6] and in assay [7] was “inactive” in each case.

Turning to `COc1cc(C)ccc1O`, the Potency result in assay [6] and in assay [7] was “inactive” each time.

For the compound `CC(=O)OC1CC2(O)C3CCC4CC(O)CCC4(C)C3CCC2(C)C1C1=CC(=O)OC1` (stereo not drawn), the Potency is 282 nM (active) in assay [6] and 316 nM (active) in assay [7].

With `CC(C)Oc1ccc(C(=O)N[C@H](CNC(=O)CN(C)C)Cc2ccc(-c3cn4cccc([C@H](C)O)c4n3)cc2)cc1Cl`, the results for the Potency in assay [6] and in assay [7] were 1930 nM (active) and 968 nM (active), respectively.

With `O=C(C=Cc1ccc(CN(CCO)CCc2c[nH]c3ccccc23)cc1)NO`, the Potency in assay [6] and in assay [7] was 1370 nM (active) each time.

Turning to `Oc1ccc(C2=Cc3ccc(O)cc3OC2)cc1`, in assay [6], the Potency was 24300 nM (active).

As to `CC[C@H]1OC(=O)[C@H](C)[C@@H](O[C@H]2C[C@@](C)(OC)[C@@H](O)[C@H](C)O2)[C@H](C)[C@@H](O[C@@H]2O[C@H](C)C[C@H](N(C)C)[C@H]2O)[C@](C)(O)C[C@H](C)C(=NOCOCCOC)[C@H](C)[C@@H](O)[C@]1(C)O`, the Potency result in assay [6] and in assay [7] was “inactive” throughout.

Turning to `O=C(OCCOCCO)c1ccccc1Nc1cccc(C(F)(F)F)c1`, the Potency entry in assay [6] and in assay [7] was “inactive” throughout.

Turning to `CCCCCN=C(N)NN=Cc1c[nH]c2ccc(OC)cc12`, the results for the Potency in assay [6] and in assay [7] were 6110 nM (active) and 10900 nM (active), respectively.

As for `CC(C)NC[C@H](O)COc1cccc2ccccc12`, the Potency entry in assay [6] and in assay [7] was “inactive” each time.

Turning to `C=C1C(=O)O[C@@H]2C[C@@H](C)[C@@H]3C=CC(=O)[C@@]3(C)[C@@H](OC(C)=O)[C@H]12`, the Potency in assay [6] and in assay [7] was 4470 nM (active) each time.

As to `C=Cc1ncc(OC)c2c1[nH]c1ccccc12`, the Potency entry in assay [6] and in assay [7] was “inactive” throughout.

Regarding `Clc1ccc(C2(c3ccc(-c4cn[nH]c4)cc3)CCNCC2)cc1`, the Potency in assay [6] and in assay [7] was 5440 nM (active) in each case.

As to `CC(=O)OC1C(O)C(C)OC(OC2C(OC(=O)C3CCC4C(C3)OC3(CC(OC(=O)/C=C/c5ccccc5)C(C)CO3)C43CO3)OC(C)C(O)C2OC(C)=O)C1O` (stereo not drawn), the Potency in assay [6] is 178 nM (active).

In the case of `CO[C@H]1C[C@@H]2CC[C@@H](C)[C@@](O)(O2)C(=O)C(=O)N2CCCC[C@@H]2C(=O)O[C@H]([C@H](C)C[C@@H]2CC[C@H](OC(=O)C(C)(CO)CO)[C@H](OC)C2)CC(=O)[C@H](C)C=C(C)[C@@H](O)[C@@H](OC)C(=O)[C@H](C)C[C@H](C)C=CC=CC=C1C`, the Potency in assay [6] is 12.2 nM (active); in assay [7], 27.3 nM (active); in assay [8], 15.3 nM (active).

For `C=C1CCC2[C@](C)(CO)[C@H](O)CC[C@@]2(C)[C@@H]1/C=C/C1=CCOC1=O` (stereo partly drawn), the Potency result in assay [6] and in assay [7] was “inactive” throughout.

As for `C/C=C/c1ccc(OC(C)[C@@H](O)c2ccc(O)c(OC)c2)c(OC)c1` (stereo partly drawn), the Potency entry in assay [6] and in assay [7] was “inactive” each time.

As to `C[C@@H]1[C@H](O)[C@@H](C)C=CC=CC=CC=CC=CC=CC=C[C@H](O[C@@H]2O[C@H](C)[C@H](O)[C@H](N)[C@@H]2O)C[C@@H]2O[C@](O)(C[C@@H](O)C[C@@H](O)[C@H](O)CC[C@@H](O)C[C@@H](O)CC(=O)O[C@H]1C)C[C@H](O)[C@@H]2C(=O)O`, the Potency in assay [6] was 10900 nM (active); in assay [7], 8630 nM (active); in assay [8], 4850 nM (active).

`CC(=O)OCC(=O)[C@@]12OC(C)(C)O[C@H]1C[C@H]1[C@@H]3C[C@H](F)C4=CC(=O)C=C[C@]4(C)[C@@]3(F)[C@@H](O)C[C@@]12C`: the Potency result in assay [6] and in assay [7] was “inactive” each time.

As to `COCCOc1nc(-c2ccc(Cl)c(Cl)c2)n(-c2ccc(NC(=O)CCl)cc2)n1`, the Potency entry in assay [6] was “inactive”.

On to `CN[C@@H]1C[C@H]2O[C@@](C)([C@H]1OC)n1c3ccccc3c3c4c(c5c6ccccc6n2c5c31)C(=O)N[C@H]4O`, for which the Potency was 355 nM (active) in assay [6] and 2730 nM (active) in assay [7].

In the case of `CNC1CCC(N(Cc2cccc(-c3ccncc3)c2)C(=O)c2sc3c(F)ccc(F)c3c2Cl)CC1` (stereo not drawn), the Potency in assay [6] is 7690 nM (active); in assay [7], 5440 nM (active).

As to `Cc1ncnc2nc[nH]c12`, in assay [6], the Potency is 1580 nM (active).

`CC(Cc1ccccc1)(NC(=O)CN)c1ccccc1` (stereo not drawn): the Potency entry in assay [6] and in assay [7] was “inactive” in each case.

For `O=C(O)CO`, the Potency result in assay [6] and in assay [7] was “inactive” each time.

On to `CCC1=C[C@@H]2CN(C1)Cc1c([nH]c3ccccc13)[C@@](C(=O)OC)(c1cc3c(cc1OC)N(C)[C@@H]1[C@@](O)(C(=O)OC)[C@H](OC(C)=O)[C@]4(CC)C=CCN5CC[C@]31[C@@H]54)C2`, for which the figures for the Potency in assay [6] and in assay [7] were 306 nM (active) and 217 nM (active), respectively.

As for `COC1C(O)C(C)OC(OC2CCC3(C)C(CCC4C3C(O)CC3(C)C(C5=CC(=O)OC5)CCC43O)C2)C1O` (stereo not drawn), the figures for the Potency in assay [6] and in assay [7] were 251 nM (active) and 355 nM (active), respectively.

With `O=C1NC2C(=CC(O)C(O)C2O)c2cc3c(cc21)OCO3` (stereo not drawn), the Potency in assay [6] was 199 nM (active); in assay [7], 282 nM (active).

For `O=C(Cc1ccc(-c2ccc(OCCN3CCOCC3)cc2)cn1)NCc1ccccc1`, the Potency in assay [6] was 48.5 nM (active); in assay [7], 54.4 nM (active); in assay [8], 137 nM (active); in assay [3], 136 nM (active).

On to `O=C(C=CC#Cc1cccc(NS(=O)(=O)c2ccccc2)c1)NO`, for which the results for the Potency in assay [6], in assay [7] and in assay [8] were 13700 nM (active), 6850 nM (active) and 12200 nM (active), respectively.
